Measurements as given in paper PMC4336329 (PLoS ONE, 2015).
The whole screen tested about 310,000 compounds, of which about 14,000 (4.5%) showed an effect of 50% or more. Effects have a minus sign here. The full list was thinned out, with strong results kept by preference.

What follows are compounds tested against human ether-à-go-go-related gene (hERG) potassium channel (human, UniProt Q12809) (assay: primary screen, population patch clamp on CHO cells stably expressing hERG; higher = less effect of the substance).
Sequence of human ether-à-go-go-related gene (hERG) potassium channel (Q12809 whole entry, looked up): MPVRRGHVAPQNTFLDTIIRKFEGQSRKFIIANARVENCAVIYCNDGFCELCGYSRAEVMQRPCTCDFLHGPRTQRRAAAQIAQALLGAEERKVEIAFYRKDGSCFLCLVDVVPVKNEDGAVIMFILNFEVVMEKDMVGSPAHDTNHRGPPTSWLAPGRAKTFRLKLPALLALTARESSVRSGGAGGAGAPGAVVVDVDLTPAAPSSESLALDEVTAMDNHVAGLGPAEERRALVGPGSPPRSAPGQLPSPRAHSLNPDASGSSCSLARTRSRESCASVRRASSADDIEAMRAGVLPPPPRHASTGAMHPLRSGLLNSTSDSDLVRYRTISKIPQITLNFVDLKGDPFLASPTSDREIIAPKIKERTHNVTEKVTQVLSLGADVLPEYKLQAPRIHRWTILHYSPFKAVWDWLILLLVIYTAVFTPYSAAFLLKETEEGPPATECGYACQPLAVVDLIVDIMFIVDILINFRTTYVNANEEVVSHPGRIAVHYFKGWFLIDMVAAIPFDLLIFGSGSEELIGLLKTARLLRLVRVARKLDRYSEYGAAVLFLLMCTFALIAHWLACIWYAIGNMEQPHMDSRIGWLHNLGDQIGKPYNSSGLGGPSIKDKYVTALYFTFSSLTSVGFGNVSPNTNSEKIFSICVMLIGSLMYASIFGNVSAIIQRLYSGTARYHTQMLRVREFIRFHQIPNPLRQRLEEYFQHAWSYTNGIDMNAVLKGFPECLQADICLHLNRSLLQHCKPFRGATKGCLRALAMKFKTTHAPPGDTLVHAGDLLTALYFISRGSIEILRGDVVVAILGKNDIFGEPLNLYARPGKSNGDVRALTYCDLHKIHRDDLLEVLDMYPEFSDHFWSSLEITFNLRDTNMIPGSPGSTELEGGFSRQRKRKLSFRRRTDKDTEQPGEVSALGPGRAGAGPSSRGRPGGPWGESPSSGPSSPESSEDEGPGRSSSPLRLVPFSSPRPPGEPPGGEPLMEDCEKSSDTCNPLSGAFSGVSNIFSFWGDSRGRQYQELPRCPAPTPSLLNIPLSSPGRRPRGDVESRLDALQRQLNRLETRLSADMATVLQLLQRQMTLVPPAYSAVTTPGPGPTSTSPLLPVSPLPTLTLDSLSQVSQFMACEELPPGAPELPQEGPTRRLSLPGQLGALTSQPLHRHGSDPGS
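Further: peak tail current of the secondary pulse compared with the same well before compound.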

Compound | hERG current change (%, negative = inhibition) at 10uM
O=C(N/C(=C/C=C/c1ccccc1)C(=O)N1CCOCC1)c1ccccc1Cl | -16.6%
COCc1ccc(C(=O)NC2CC(C)(C)Cc3c2cnn3-c2ccc(C)cc2)o1 (centres unmarked) | -39.3%
N#Cc1ccsc1NC(=O)CN1CCN(c2ccccc2)CC1 | 1.63%
Cc1ccc(S(=O)(=O)N2CCC(=O)N(CCOCc3ccc(Cl)cc3)CC2)cc1 | -60.1%
CCOC(=O)c1c(NC(=S)Nc2ccccc2)sc2c1CCN(CC)C2 | -81.5%
COC(=O)c1noc(-c2ccc(C)cc2)n1 | -3.95%
O=C(Nc1cccc2ccccc12)/C(=C\c1cccc([N+](=O)[O-])c1)NC(=O)c1cccs1 | -70.1%
COc1ccc(C(=O)NCCS(=O)(=O)NCCc2ccccc2)cc1 | -13.2%
CCCCCOc1ccc2oc(=O)c3c(c2c1)CCCN3C(=O)CN1CCCC(C(=O)OCC)C1 (centres unmarked) | -0.3%
O=C(NCc1ccccc1Cl)c1ccc2ccccc2n1 | -1.85%
CCOc1ccccc1-n1c(=O)c2ccccc2c2ccccc2c1=O | -6.99%
CCN(Cc1nc2cc(Cl)ccc2c(=O)[nH]1)C(=O)c1cccc(NC(=O)c2cccs2)c1 | -24.7%
Cc1nc(C)c(C(=O)N2CCCC(C(=O)c3ccc(Cl)cc3C)C2)s1 (centres unmarked) | -23%
Cn1c(=O)c2c(ncn2CC(COCc2ccc(Cl)cc2)OCc2ccc(Cl)cc2)n(C)c1=O (centres unmarked) | -51.1%
O=C(CCN1C(=O)COc2ccccc21)NCCCN1CCN(c2ccccc2F)CC1 | -42.7%
COc1ccc(C(=O)OCn2nnc3ccccc3c2=O)cc1 | -10.4%
Cc1occc1-c1nnc(SCC(=O)NCCc2ccccc2)n1C(C)c1ccccc1 (centres unmarked) | -31.8%
CCCc1ncc(CN2CCC(C(=O)Nc3cccc(-c4cscn4)c3)CC2)cn1 | -34.9%
Cc1ccnc2nc(C(=O)Nc3ccc4c(c3)OCO4)nn12 | -2.98%
C=CCOCCN(CCOCC=C)C1=NS(=O)(=O)c2ccccc21 | 12.5%
C/C(N)=C(/C#N)C(=O)CSc1nc2cc(Cl)ccc2c(=O)n1Cc1ccco1 | 16.8%
COc1ccccc1NS(=O)(=O)c1cc(C(=O)NCC(c2ccco2)N2CCCCC2)ccc1C (centres unmarked) | -48.6%
COc1ccc2c(c1)c(C(O)CN1CCC(Cc3ccccc3)CC1)c(C)n2C (centres unmarked) | -71%
O=C(O)c1cccc(Nc2ncnc3ccccc23)c1 | 17.3%

Compound | hERG current change (%, negative = inhibition) at 10uM
Cc1cc(=O)oc(C)c1C(=O)Nc1ccc2nsnc2c1 | 9.45%
CCCC(=O)Nc1nnc(CC(=O)N2CCCC2)s1 | 7.72%
OCCC1CN(Cc2ccc(Oc3ncccn3)cc2)CCN1C1CCCC1 (centres unmarked) | 8.16%
COc1ccc(CNC(=O)COC(=O)[C@H](Cc2c[nH]c3ccccc23)NC(=O)c2cccs2)cc1 | -0.701%
CCOC(=O)c1c(NC(=S)Nc2ccc(OCC)cc2)sc2c1CCN(C)C2 | -70.4%
Cc1cccc(Nc2nc3c(S(=O)(=O)c4ccccc4)nnn3c3ccccc23)c1C | 12.6%
O=C(COC(=O)C1(c2ccc(F)cc2)CCCC1)NCc1ccco1 | -2.02%
CCOc1cc(N2CCOCC2)c(OCC)cc1NC(=O)CN1C(=O)NC(CC(C)C)C1=O (centres unmarked) | -70.4%
COC(=O)c1[nH]c2cc(OC)ccc2c1NC(=O)CCN1CCCC(C)(C)C1 | -39.4%
CCCNC(=O)C1CCN(S(=O)(=O)c2ccc(Br)cc2)CC1 | -1.78%
Cc1ccc(-c2nnn(CC(=O)N(Cc3ccco3)C(C(=O)NC(C)(C)C)c3cccs3)n2)o1 (centres unmarked) | -19.2%
COc1ccc(Cl)cc1NC(=O)CN(C)C(=O)c1ccc2c(c1)CC(c1ccccc1)OC2=O (centres unmarked) | -41.8%
CCN(CC)CCSc1nc2ccc(OC)cc2[nH]1.Cl | -64.7%
COc1ccc(N2CCN(CCCNC(=O)CCCn3c(=O)[nH]c4ccsc4c3=O)CC2)cc1 | -9.7%
Cc1ccc(-c2cc(C(=O)N3CCN(c4ccc(F)cc4)CC3)c3ccccc3n2)o1 | -35.7%
CC(C)C(C(=O)NC(C)(C)C)N(CCN1CCOCC1)C(=O)CNS(=O)(=O)c1ccccc1 (centres unmarked) | 0.875%
Cc1cnc(C(=O)OCC(=O)N=c2sccn2Cc2ccccc2Cl)cn1 | 10.1%
O=C(NCC1CCCCC1)c1cccc(Br)c1 | -3.31%
Cc1ccc(-n2c(SCC(=O)N(C)C3CCS(=O)(=O)C3)nc3ccccc3c2=O)cc1 (centres unmarked) | 11%
CC(C)n1cc(CN2CCN(CCc3ccccc3)C(CCO)C2)cn1 (centres unmarked) | -53.4%
O=C(O)CN1C(=O)/C(=C\c2cc(Br)ccc2OCc2ccc(Cl)cc2)SC1=S | 15.2%
COc1cccc(C(c2c(O)nc(SC)n(C)c2=O)c2c(O)nc(SC)n(C)c2=O)c1 | 0.717%
CC(C)(C)c1ccc(OCC(O)CN2CCc3ccccc3C2)cc1.Cl (centres unmarked) | -50.3%
